# Assay results published in PubChem BioAssay AID652128 (Broad Institute, 2013).
# Some of the results follow. Results filed as inconclusive are left out. Active and inactive are the calls of the source.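 Rule for the calls: active = fitted half-maximal concentration for signal loss at or below twice the highest dose tested, in every separate run (actives reach about 64 µM in these data); inconclusive = runs disagree, or flat partial signal loss, or poor fit; inactive = the rest.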
# Experiment: DNA-binding compounds via dye displacement, dose response, artefact control for RAD52 inhibitor project, biochemical, fluorescence polarization, cherry-pick (AID 652128)
# Details: Salmon sperm DNA/acridine orange FP displacement
SMILES,outcome,AC50
CCN1CCCC1CNC(=O)c1ccc2c(c1)NC(=O)/C(=C\c1ccccc1F)S2 (configuration not stated),inactive,
COc1cccc(CNc2nc(NCc3cccs3)nc3ccsc23)c1,inactive,
CCCCCCCCCCOC(=O)Cn1c(COc2ccc(C)cc2)[n+](C)c2ccccc21,inactive,
CCC1CCCCN1CCCNC(=O)c1cc2c(Cl)nc3ccccc3c2s1 (configuration not stated),,49 µM (active)
CCn1cc(CN2CCC(C(=O)Nc3cccc(-c4cccc(Cl)c4)c3)CC2)cn1,inactive,
NCCCCCC(=O)N/N=C/c1ccc2nccnc2c1,inactive,
COc1ccc2sc(N(CCCN(C)C)C(=O)c3ccc(S(=O)(=O)N(C)C4CCCCC4)cc3)nc2c1,inactive,
CN(C)CCNC(=O)c1ccc(-c2cn3c(-c4ccc(Oc5ccccc5)cc4)cnc3cn2)cc1,inactive,
CCN(CC)CCn1c2ccc(Cl)cc2c2nc(C)sc21,inactive,
CN1CCN(C2Cc3ccc(Cl)cc3Sc3ccc(F)cc32)CC1 (configuration not stated),inactive,
NCCCNC(=S)NCCCN(Cc1ccc(Cl)cc1)c1ccc(Br)cn1,inactive,
CN(Cc1ccccc1F)c1cc2c(c3c1ccn3C)C1CCC2O1 (configuration not stated),inactive,
